Records with an inconclusive call do not appear. Unmarked numbers belong to inactive results. Calls come from the whole dose curve.
Target: Peroxisome proliferator-activated receptor gamma (Homo sapiens) (UniProt P37231)
Test: qHTS assay to identify small molecule antagonists of the peroxisome proliferator-activated receptor gamma (PPARg) signaling pathway (AID 743191); note: nearly all actives have a fitted effect of over 30% in size
Settings: HEK293H PPARg-UAS-bla, beta-lactamase ratio, antagonist, 17 h; series mostly up to 62.6 µM; ratio activity, negative = inhibition: at the top concentration
Source text: U.S. Tox21 Program National Center for Advancing Translational Sciences [NCATS] NIH Chemical Genomics Center [NCGC] U.S. Environmental Protection Agency [EPA] National Institutes of Environmental Health Sciences [NIEHS] National Toxicology Program [NTP] U.S. Food and Drug Administration [FDA] Tox21 Assay Overview: The peroxisome proliferator-activated receptors (PPARs) are lipid-activated transcription factors of the nuclear receptor superfamily with three distinct subtypes namely PPAR alpha, PPAR delta (also called PPAR beta) and PPAR gamma (PPARg). All these subtypes heterodimerize with Retinoid X receptor (RXR) and these heterodimers regulate transcription of various genes. PPAR-gamma receptor (glitazone receptor) is involved in the regulation of glucose and lipid metabolism. To identify the compounds that inhibit PPAR-gamma signaling, GeneBLAzer PPAR gamma UAS-bla HEK293H cell line (Invitrogen, Carlsbad, CA, USA) containing a beta-lactamase reporter gene under control of an Upstream Activator Sequence (UAS) was used to screen the Tox21 compound library.
Tox21 Assay Protocol Summary: PPARg-bla cells were dispensed at 3000 cells/6uL/well in 1536-well black wall/clear bottom plates using a Multidrop Combi (Thermo Fisher Scientific, Waltham, MA) dispenser. After the assay plates were incubated at 37C and 5% CO2 for 5 h, 23 nL of compounds dissolved in DMSO, positive controls or DMSO only was transferred to the assay plate by a Pintool station (Kalypsys, San Diego, CA). The assay plates were incubated at 37C for 17 h. After 1 uL of LiveBLAzerTM B/G FRET substrate was added using a Bioraptr Flying Reagent Dispenser (FRD) workstation (Beckman Coulter, Indianapolis, IN, USA), the plates were incubated at room temperature for 1 h, and fluorescence intensity was measured by an Envision plate reader (PerkinElmer, Shelton, CT).
% is set by controls: 0 for no effect and ±100 for the full control effect.

Chain of Peroxisome proliferator-activated receptor gamma (Homo sapiens) (P37231 whole entry, looked up): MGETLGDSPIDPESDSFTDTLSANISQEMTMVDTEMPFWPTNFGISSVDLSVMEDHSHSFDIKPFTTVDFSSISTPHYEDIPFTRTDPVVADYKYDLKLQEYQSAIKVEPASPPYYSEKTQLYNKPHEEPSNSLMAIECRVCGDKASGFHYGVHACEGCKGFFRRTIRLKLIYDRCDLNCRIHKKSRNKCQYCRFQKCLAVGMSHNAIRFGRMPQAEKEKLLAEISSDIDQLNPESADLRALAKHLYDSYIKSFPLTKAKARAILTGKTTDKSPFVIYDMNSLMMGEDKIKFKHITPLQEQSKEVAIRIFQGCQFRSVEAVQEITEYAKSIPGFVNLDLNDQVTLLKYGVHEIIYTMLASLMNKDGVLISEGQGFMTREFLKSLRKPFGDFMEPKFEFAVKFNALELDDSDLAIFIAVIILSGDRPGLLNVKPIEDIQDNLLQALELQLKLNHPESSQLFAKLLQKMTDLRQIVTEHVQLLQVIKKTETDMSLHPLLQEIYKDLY

Structure (SMILES)	ratio activity, negative = inhibition
C[C@H]1O[C@H](O[C@H]2[C@H](O)[C@@H](O)[C@@H](O[C@H]3[C@H](O)[C@@H](O)[C@H](O)O[C@@H]3CO)O[C@@H]2CO)[C@H](O)[C@@H](O)[C@@H]1N[C@H]1C=C(CO)[C@@H](O)[C@H](O)[C@H]1O	4.59%
COc1cc2c(Nc3ccc(Br)cc3F)ncnc2cc1OCC1CCN(C)CC1	5.25%
CC1=CC[C@H](CC=O)C1(C)C	-6.9%
C[N+](C)(C)CC(O)CCl (stereo not given)	7.47% [at 81.1 µM]
Cc1ccccc1C	11.3% [at 81.1 µM]
O=c1cc(O)c(Cl)c[nH]1	10.2%
Cc1ccccc1OCC1CO1 (stereo not given)	-9.59% [at 81.1 µM]
Cc1nc2ccccc2c(=O)o1	1.25% [at 81.1 µM]
CCC1COC(=O)O1 (stereo not given)	-13.4%
CC(C)SCc1ccco1	-9.4% [at 29.1 µM]
c1ccccc1	11.8%
C=CC(C)(O)CC/C=C(\C)CC (stereo not given)	-6.53%
CCCCCCCCCCCCCCCCI	-3.9% [at 29.1 µM]
COCCOCCOCCOC	12.3%
O=c1[nH]c(=O)c2[nH]c(=O)[nH]c2[nH]1	-6.65% [at 13.2 µM]
COC(/C=C(\C)CCC=C(C)C)OC	-0.0258%
O=C(O)c1ccccc1C(=O)OCc1ccccc1	8.22%
NCCc1ccn[nH]1	4.75%
CC(C)(C)NCCO	3.46%
Nc1ccnc(=O)[nH]1	4.2%

Structure (SMILES)	ratio activity, negative = inhibition
CCC(CO)CO	10.2%
CC(Cl)COP(=O)(OCC(C)Cl)OCC(C)Cl (stereo not given)	2.93%
CCOC(=O)CCc1ccccc1	11.2%
CCCCCCCCCCCCC	2.45%
CCCCCCCCCCCCCC(=O)OC	13.7%
CCN(CCO)c1cccc(C)c1	1.12%
CC(=O)OCC(=O)[C@@]1(O)[C@H](OC(C)=O)C[C@H]2[C@@H]3CCC4=CC(=O)C=C[C@]4(C)[C@@]3(F)[C@@H](O)C[C@@]21C	17.1%
CC(=O)Nc1ncc([N+](=O)[O-])s1	-11.2%
NS(=O)(=O)c1ccc(Cl)c(S(N)(=O)=O)c1	12.7%
C=CCCCCCCCCCCC	16.1% [at 5.95 µM]
Nc1cc(C(=O)O)ccc1Cl	4.41%
CCCCCCCCCCCCCCCC(=O)NCCO	13.3%
O=S1(=O)CCCC1	7.54% [at 81.1 µM]
C=CCOC(=O)c1ccc(C(=O)OCC=C)c(C(=O)OCC=C)c1	3.54%
C[CH2][Ge]([Cl])([CH2]C)[CH2]C	-19.4% [at 81.1 µM]
O=C(O)Cc1cccc(-c2cc(CCCCCCc3ccc(O[C@H]4O[C@H](CO)[C@@H](O)[C@H](O)[C@@H]4O)c(-c4cccc(CC(=O)O)c4)c3)ccc2O[C@H]2O[C@H](CO)[C@@H](O)[C@H](O)[C@@H]2O)c1	-5.32% [at 0.55 µM]
CN(C)CCCNCCC#N	-4.73%
CCC(O)C(C)(C)C (stereo not given)	-9.89% [at 81.1 µM]
CC(=O)OC(C(=O)c1ccccc1)c1ccccc1 (stereo not given)	11.2% [at 81.1 µM]
CCCCCCCCOC(C)=O	8.32%
